Measured values published in PubChem BioAssay (Tox21).
Unmarked numbers belong to inactive results. Inconclusive results are not listed. A call without a number means that no potency is given here. Active and inactive are the calls of the source. Unless noted, the call rests on the fitted dose curve; in most records, active means well fitted curve in the direction sought with a large enough effect in the repeat runs; inconclusive means weak or mixed curves; inactive means no such curve, though single readings can be large; an effect the other way counts as inactive or inconclusive.

Key:
[1] = qHTS assay for small molecules that induce genotoxicity in human embryonic kidney cells expressing luciferase-tagged ATAD5 (AID 651632); further: nearly all actives have a fitted effect of over 15% in size; further: potency means the concentration at half of the fitted maximal effect
Method in brief: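 A rise in luciferase signal from ATAD5-tagged HEK293T cells marks genetic stress. Cells were exposed to compounds for 16 hr at 37C, 5% CO2, then luciferase was quantified after a 30 min room-temperature incubation with Amplite.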

[2] = qHTS assay for small molecule agonists of the p53 signaling pathway - cell viability (AID 651633; calls by dose curve; further: series mostly up to about 83 µM; nearly all actives have a fitted effect of over 30% in size)
Method in brief: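 p53RE-bla cells were treated with compound for 16 hours at 37 C. Cytotoxicity was then measured as CellTiter-Glo luminescence after 30 min at room temperature.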

[3] = qHTS assay for small molecules that induce genotoxicity in human embryonic kidney cells expressing luciferase-tagged ATAD5 - cell viability (AID 651634; calls by dose curve; further: nearly all actives have a fitted effect of over 25% in size)
Method in brief: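 Cytotoxicity counter-readout: after 15.5 hr compound treatment at 37C, live-cell protease activity in ATAD5-luciferase HEK293T cells measured by CellTiter-Fluor fluorescence, 30 min development at 37C.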

[4] = qHTS assay for small molecule disruptors of the mitochondrial membrane potential - cell viability (AID 720634; calls by dose curve;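 further: human HepG2 liver cancer cells; series mostly up to about 83 µM; nearly all actives have a fitted effect of over 20% in size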)
Method in brief: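 Cytotoxicity was quantified from ATP content by CellTiter-Glo luminescence in the same wells as the MMP dye read-out. HepG2 (2,000 cells/well) were plated overnight and exposed to compounds for 1 hr at 37 C.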

[5] = qHTS assay for small molecule disruptors of the mitochondrial membrane potential (AID 720635); further: potency means the concentration at half of the fitted maximal effect
Method in brief: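 HepG2 cells exposed to compound 1 hr at 37C, then Mito-MPS dye 30 min. Ratio read of aggregate (540/590 nm) versus monomer (490/535 nm) fluorescence.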

[6] = qHTS assay to test for compound auto fluorescence at 590 nm (red) in HepG2 cells (AID 720674)
Method in brief: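 Seeding: 2,000 HepG2 cells/well, MEM/10% FBS, overnight 37 C. Dosing: compound vs DMSO. Incubation: 1 hr, 37 C, 5% CO2. Read: fluorescence 540 ex/590 em, Rose Bengal sodium as red reference.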

[7] = qHTS assay to test for compound auto fluorescence at 535 nm (green) in HepG2 cells (AID 720675)
[8] = qHTS assay to test for compound auto fluorescence at 590 nm (red) in HEK293 cells (AID 720679)
Method in brief: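 HEK293 cells (2,000/well, 10% dialyzed FBS) attached 4-5 hr, then dosed with compound or DMSO and incubated overnight at 37C, 5% CO2. Red fluorescence read at 540/590 nm, Rose Bengal sodium as reference fluorophore.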

[9] = qHTS assay to test for compound auto fluorescence at 460 nm (blue) in HEK293 cells (AID 720678)
Method in brief: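 HEK293 cells (2,000/well, medium with 10% dialyzed FBS) attached 4-5 hr, then exposed to compound overnight at 37C, 5% CO2. Blue fluorescence read at 405/460 nm, with triamterene as reference fluorophore.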

[10] = qHTS assay for small molecule agonists of the p53 signaling pathway (AID 651631; calls by dose curve; further: nearly all actives have a fitted effect of over 15% in size)
Method in brief: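 Testing took place in human colorectal HCT-116 cells with stable p53RE-driven beta-lactamase. After 16 h of compound exposure at 37 °C, a FRET substrate was added and fluorescence recorded 2 h later.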

Row | Structure (SMILES) | Potency [1] | Potency [2] | Potency [3] | Potency [4] | Potency [5] | outcome [6] | outcome [7] | outcome [8] | Potency [9] | Potency [10]
1 | CC(C)NCC(O)c1cc(O)cc(O)c1 (configuration not stated) | inactive | inactive | inactive | inactive | inactive | inactive | inactive | inactive |  | 
2 | O=S1(=O)c2cccc3cccc(c23)N1CCCN1CCN(c2ccc(F)cc2)CC1 | inactive | inactive | inactive | inactive |  | inactive | inactive |  |  | 
3 | O=C(NS(=O)(=O)/C=C/c1cccs1)c1ccc(F)cc1Br | 1.37 µM (active) | inactive | inactive | inactive | 61.1 µM (active) | inactive |  | inactive | inactive | 
4 | CC(C)(C)C(=O)OCOP(=O)(COCCn1cnc2c(N)ncnc21)OCOC(=O)C(C)(C)C | inactive |  | inactive | inactive |  | inactive |  |  | inactive | inactive
5 | CC[C@@H]1C[C@H](N(Cc2cc(C(F)(F)F)cc(C(F)(F)F)c2)C(C)=O)c2cc(C(F)(F)F)ccc2N1C(=O)OC(C)C | inactive | inactive | inactive | inactive | 4.33 µM (active) |  | inactive | inactive | inactive | 
6 | CC(O)C1CCCCC1 (configuration not stated) | inactive | inactive | inactive | inactive | inactive | inactive |  | inactive |  | 
7 | C[C@@H](C1=C(CCN(C)C)Cc2ccccc21)c1ccccn1 | inactive | inactive | inactive | inactive | inactive | inactive | inactive | inactive | inactive | 
8 | ClC(Cl)(Cl)c1ccc(C(Cl)(Cl)Cl)cc1 | inactive | inactive | inactive | inactive | 13.5 µM (active) | inactive | inactive | inactive | inactive | 
9 | CCCCCCc1ccc(N)cc1 | inactive |  | inactive | inactive |  | inactive |  | inactive | inactive | inactive
10 | CCCCOC(=O)/C=C\C(=O)OCCCC | inactive | inactive | inactive | inactive |  | inactive | inactive |  | inactive | 
11 | O=C(O)/C=C/c1cnc[nH]1 |  | inactive | inactive | inactive | inactive | inactive | inactive | inactive | inactive | inactive
12 | O=C(CCN1CCN2CCCC2C1)N1c2ccccc2Sc2ccc(Cl)cc21 (configuration not stated) | inactive | inactive | inactive | inactive |  | inactive | inactive | inactive | inactive | 
